Luc counter: counter-screen: inhibitors of Kinase-Glo firefly luciferase | Q27757 | Kinase-Glo luciferase, ATP luminescence, 8 min | Potency, µM (doses to about 38.3 µM), usual class: inhibitors | 0.28% of 200,000 active; further: nearly all actives have a fitted effect of over 60% in size
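Compounds were added to a substrate mix at pH 7.2 (50 mM imidazole, 10 uM ATP, within the enzyme's linear range), followed by Kinase-Glo detection reagent; luminescence was measured after 8 minutes at ambient temperature.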
Tau fibril FP: inhibitors of human tau fibril formation | Potency, µM (top dose mostly 57.7 µM), most hits filed as inhibitors | K18 P301L tau heparin fibrillization, Alexa594 FP, 6 h | 0.39% of 280,000 active | AID 1468 | P10636; further: nearly all actives have a fitted effect of over 55% in size
Target sequence (P10636 561-689 P618L limits assumed): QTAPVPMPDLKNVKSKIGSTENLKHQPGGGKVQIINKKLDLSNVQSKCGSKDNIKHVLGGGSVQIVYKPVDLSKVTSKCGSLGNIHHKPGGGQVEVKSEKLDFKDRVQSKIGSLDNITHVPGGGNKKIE
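Human K18 P301L fragment (15 uM unlabeled plus 0.24 uM Alexa 594-labeled) in 100 mM sodium acetate pH 7 with compound, aggregation induced by 20 uM heparin for 6 hr at 37 C. ThT (30 uM) added for 1 hr, then Alexa 594 FP read.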
Tau fluor cs: counter-screen for tau fibril formation inhibitors | AID 1463 | Potency, µM (doses to about 57.7 µM) | 0.93% of 280,000 active | tau K18 P301L Alexa594 fluorescence, heparin fibrillization; further: nearly all actives have a fitted effect of over 55% in size
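Human tau K18 P301L (15 uM unlabeled, 0.24 uM Alexa 594-labeled) in 100 mM sodium acetate pH 7 with 20 uM heparin, 6 hr at 37 C. ThT 30 uM added, 1 hr ambient; Alexa 594 FP and total fluorescence read at 555/632 nm.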
Tau ThT inhib: blocks human tau fibril formation measured by thioflavin T; Potency, µM (doses to about 57.4 µM), usual class: inhibitors; P10636; 2.1% of 270,000 active; recombinant tau K18 P301L (four-repeat tau fragment), heparin-induced fibrillization, ThT fluorescence; AID 1460; further: nearly all actives have a fitted effect of over 55% in size
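Recombinant human tau K18 fragment […] carrying P301L, 15 uM unlabeled plus 0.24 uM Alexa 594-labeled, was fibrillized with 20 uM heparin in 100 mM sodium acetate pH 7 for 6 hr at 37 C; 30 uM ThT fluorescence read after 1 hr.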
NPSR antag: antagonists of human neuropeptide S receptor cAMP signaling; Potency, µM (highest dose often 38.3 µM), actives largely listed as inhibitors; 1% of 220,000 active; CHO-NPSR cells, cAMP TR-FRET, antagonist mode; further: nearly all actives have a fitted effect of over 50% in size
Target sequence (Q6W5P4 whole entry, looked up): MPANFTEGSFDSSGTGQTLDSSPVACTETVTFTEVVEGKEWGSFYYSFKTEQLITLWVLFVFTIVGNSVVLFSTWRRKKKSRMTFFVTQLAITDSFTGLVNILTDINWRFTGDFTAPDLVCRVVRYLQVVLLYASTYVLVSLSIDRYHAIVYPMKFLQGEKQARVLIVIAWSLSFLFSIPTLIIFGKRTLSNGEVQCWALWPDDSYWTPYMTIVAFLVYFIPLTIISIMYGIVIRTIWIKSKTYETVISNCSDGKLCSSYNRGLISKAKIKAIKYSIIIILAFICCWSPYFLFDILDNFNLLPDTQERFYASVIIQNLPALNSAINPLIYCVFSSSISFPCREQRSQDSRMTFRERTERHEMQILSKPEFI
Large screens that a line does not name were inactive; [ ] = dose if it differs, or a comment. In the library only some 3.3% were active in any assay of this set; here they are far more common. The call rests on the fitted dose curve; in most records, active means well fitted curve in the direction sought with a large enough effect; inconclusive means small, poorly fitted or top-dose-only effect, or another doubt; inactive means no such curve, though single readings can be large; an effect the other way counts as inactive or inconclusive.

Cn1c(N/N=C/c2cccs2)cc(=O)n(C)c1=O	Tau ThT inhib inconclusive
O=C(/C=C\c1ccco1)NC(=S)Nc1ccccc1O	Tau fluor cs inconclusive, Tau ThT inhib 20µM (no result: Luc counter)
CC(=O)N1CCN(c2ccc(NC(=O)c3ccc(N4CCCC4)c([N+](=O)[O-])c3)cc2Cl)CC1	Tau fluor cs inconclusive, Tau ThT inhib 4µM
O=C1c2ccccc2CCC1CNCCc1ccc(O)cc1 (stereo not drawn)	none (no result: Luc counter, NPSR antag)
Cc1ccc2nc(/C(C#N)=C\c3ccc(N4CCOCC4)o3)[nH]c2c1	Tau fibril FP inconclusive, Tau fluor cs inconclusive, Tau ThT inhib 13µM
COc1ccccc1N1CCN(/N=C/c2cccc(OC)c2O)CC1	none
CC1Cc2ccccc2N1S(=O)(=O)c1nnc(NC(=O)c2ccccc2)s1 (stereo not drawn)	Tau ThT inhib inconclusive (no result: Luc counter, NPSR antag)
c1ccc(C2=NNC(=NCc3ccc4c(c3)OCO4)SC2)cc1	Tau ThT inhib inconclusive, NPSR antag inconclusive (no result: Luc counter)
O=C(COc1ccc(Cl)cc1Cl)Nc1ccccn1	Luc counter 1.6µM
Cc1cc(C(F)(F)F)n2nc(-c3ccc(Br)cc3)cc2n1	none (no result: Luc counter, NPSR antag)
[O-][n+]1c2c(c3c4non(O)c4ccc31)CCCC2	Tau fluor cs inconclusive, Tau ThT inhib 14µM
COc1cccc(CNc2nc3c(-c4ccccc4)nnn3c3ccccc23)c1	none (no result: Luc counter, NPSR antag)
COc1cc(O)oc1C=Nc1ccc(C(=O)O)cc1	Luc counter 13µM
CCn1c(C(=O)NCc2ccccc2Br)cc2oc3ccccc3c21	Tau fibril FP inconclusive (no result: Luc counter, NPSR antag)
Cc1ccc(C)c(NS(=O)(=O)c2ccc3oc(=O)c4ncn(C)c4c3c2)c1	none (no result: Luc counter, NPSR antag)
O=C(CCNc1ccc(F)cc1)c1cccc([N+](=O)[O-])c1	Tau fluor cs 15.8µM[quencher], Tau ThT inhib inconclusive
Cc1ccc(NCc2nnc3n2CCCCC3)cc1Cl	none (no result: Luc counter, NPSR antag)
CN(C)CCCN=C(N)N	none (no result: Tau fibril FP, Tau fluor cs, Tau ThT inhib, NPSR antag)
Fc1c(F)c(C(F)(F)F)c(F)c(F)c1N/N=C\c1cccs1	Tau fluor cs 7.9µM[quencher], NPSR antag inconclusive
O=C(CCNc1ccc(Cc2ccncc2)cc1)c1ccc([N+](=O)[O-])cc1	Tau fluor cs 7.94µM[quencher], Tau ThT inhib 10µM
CCn1c2ccccc2c2cc(NC(=O)COC(=O)c3cc(Cl)c(N)cc3OC)ccc21	Tau fluor cs 10µM[quencher], Tau ThT inhib inconclusive (no result: Luc counter)
CCOC(=O)c1c(N)sc(-c2ccccc2)c1C	Tau fluor cs inconclusive, Tau ThT inhib 25µM, NPSR antag inconclusive
N#Cc1c(N)oc(-c2ccc3c(c2)OCO3)c1-c1ccc2c(c1)OCO2	Tau fluor cs 28µM[quencher], Tau ThT inhib inconclusive
N#C/C(=N\Nc1ccc(S(=O)(=O)N2CCCCC2)cc1)C(N)=S	Tau ThT inhib 13µM
COc1ccc(C)cc1NC(=O)C(Cc1ccccc1)NS(=O)(=O)c1ccc(Br)s1 (stereo not drawn)	none (no result: Luc counter, NPSR antag)
N#C/C(=N/Nc1ccc([N+](=O)[O-])cc1)C(=N)N1CCCCC1	Tau ThT inhib 10µM
Cc1cc(O)c(C(c2ccc(F)cc2)N2CCN(c3ccccc3)CC2)c(=O)n1Cc1ccco1 (stereo not drawn)	none (no result: Luc counter, NPSR antag)
COc1ccc(CNC(=O)c2ccc(Cn3c(=O)c4cccn4c4cccnc43)cc2)c(OC)c1	none (no result: Luc counter, NPSR antag)
CCOc1ccc(NS(=O)(=O)c2ccc3[nH]cc(C(=O)N4CCCC4)c(=O)c3c2)cc1	none (no result: Luc counter, NPSR antag)
N#C/C(=C\c1ccc(N2CCOCC2)o1)C(=O)NCCc1ccccc1	Tau ThT inhib 8.9µM
N#Cc1nc(-c2ccc(COc3ccc(Cl)cc3)o2)oc1N1CCC(C(N)=O)CC1	none (no result: Luc counter, NPSR antag)
NC1=NC(=O)/C(=C\c2ccco2)S1	Tau fibril FP inconclusive, Tau fluor cs inconclusive, Tau ThT inhib 17.8µM (no result: Luc counter)
COC(=O)CN(CCc1ccccc1)S(=O)(=O)c1ccc(OC)c(OC)c1	none
COc1ccc(CCNc2ncnc3c2c(-c2ccccc2)cn3-c2ccc(Cl)cc2)cc1OC	none (no result: Luc counter, NPSR antag)
NC1=NC(=O)/C(=C/c2cccs2)S1	none
CCN(CC)S(=O)(=O)c1cccc(NC(=O)C2SC(=Nc3ccc(C)cc3C)C(C(=O)NC(C)COC)=C2N)c1 (stereo not drawn)	Tau fluor cs 25µM[quencher]
C/C(=N\Nc1cccc2cccnc12)c1ccccn1	Luc counter inconclusive, Tau ThT inhib inconclusive
COC(=O)C1=C(C(=O)OC)[C@@H]2Nc3ccccc3[C@@]23C[C@@H](C(=O)OC)N(S(=O)(=O)c2ccc(OC)cc2)C3=N1	none (no result: NPSR antag)
Cc1ccc(-c2cn(-c3cccc(Cl)c3)c(S(=O)(=O)CC(=O)Nc3cccc(C)c3)n2)cc1	Tau fibril FP inconclusive (no result: Luc counter, NPSR antag)
Cc1onc(-c2ccccc2)c1C(=O)NC(=S)Nc1sc2c(c1C#N)CCCC2	Tau fibril FP inconclusive, Tau ThT inhib 28.2µM
CCOc1ccc(Cn2c(O)cc(=O)[nH]c2=O)cc1	Tau fibril FP inconclusive, Tau ThT inhib 15.8µM
CCOc1ccc(S(=O)(=O)N(CC(=O)Nc2ccc(OC)c(Cl)c2)c2ccccc2)cc1	none (no result: Luc counter, NPSR antag)
CCOC(=O)C1=C(C)Nc2sc(C(=O)c3ccc(F)cc3)c(N)c2C1c1ccc(C(=O)OC)cc1 (stereo not drawn)	Tau fibril FP inconclusive, Tau fluor cs 15.8µM[quencher]
O=C(Cn1cc(/C=N/NC(=O)c2cccc3ccccc23)c2ccccc21)Nc1ccc(F)cc1	Tau fluor cs inconclusive (no result: Luc counter)
O=C(NCCc1nc2ccccc2n1Cc1ccc(F)cc1)c1ccco1	none (no result: Luc counter, NPSR antag)
COn1c(C)c(C(C)=O)c2c3nonc3ccc21	Tau fibril FP inconclusive, Tau ThT inhib 14.1µM
N#C/C(=N\Nc1ccc(S(=O)(=O)N2CCCCCC2)cc1)C(N)=S	Tau ThT inhib 14µM
S=c1[nH]nc(-c2n[nH]c3c2CCC3)n1/N=C/C=C/c1ccco1	Tau fibril FP inconclusive, Tau ThT inhib 22.4µM (no result: Luc counter)
COc1cc([C@@H]2c3cc4c(cc3C(OC3OC5COC(C)OC5C(O)C3O)C3COC(=O)[C@@H]32)OCO4)cc(OC)c1O (stereo partly drawn)	none (no result: NPSR antag)
COc1ccc(CC(=O)Nc2ccc(N3CCN(c4ccc(OC)cc4)CC3)c(C#N)c2)cc1	Tau ThT inhib inconclusive
COC(=O)c1ccc2c(c1)N(C)S(=O)(=O)c1cnc(SCC(=O)C(C)(C)C)nc1-2	none (no result: Luc counter)
O=C(CCNc1ccc(Br)cc1)c1cccc([N+](=O)[O-])c1	Tau fibril FP inconclusive, Tau fluor cs 28.2µM[quencher], Tau ThT inhib inconclusive

Source: PubChem
